Test results: PMC5540273 (PLoS ONE, 2017)

What was measured:
Settings in all cases: concentration: 1 μM, replicates: in singlicate; n = 1
LTK = test system: LTK
LYN = test system: LYN
LZK = test system: T1, LZK
T1 construct: gene MAP3K13

MAK = test system: MAK
MAP3K15 = test system: MAP3K15
MAP3K1 = test system: MAP3K1
MAP3K2 = test system: MAP3K2
MAP3K3 = test system: MAP3K3
MAP3K4 = test system: MAP3K4
MAP4K2 = test system: MAP4K2
MAP4K3 = test system: MAP4K3
MAP4K4 = test system: MAP4K4
MAP4K5 = test system: MAP4K5
MAPKAPK2 = test system: MAPKAPK2
MAPKAPK5 = test system: MAPKAPK5
MARK1 = test system: MARK1
MARK2 = test system: MARK2
MARK3 = test system: MARK3
MARK4 = test system: MARK4
MAST1 = test system: MAST1
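Note: KINOMEscan kinase panel screen.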

Row | Compound | %Inh (LTK) | %Inh (LYN) | %Inh (LZK) | %Inh (MAK) | %Inh (MAP3K15) | %Inh (MAP3K1) | %Inh (MAP3K2) | %Inh (MAP3K3) | %Inh (MAP3K4) | %Inh (MAP4K2) | %Inh (MAP4K3) | %Inh (MAP4K4) | %Inh (MAP4K5) | %Inh (MAPKAPK2) | %Inh (MAPKAPK5) | %Inh (MARK1) | %Inh (MARK2) | %Inh (MARK3) | %Inh (MARK4) | %Inh (MAST1)
1 | CCc1ccnc(/C=C/c2n[nH]c3cc(Sc4ccccc4C(=O)NC)ccc23)c1 | 6% | 23% | 17% | 20% | 0% | 12% | 17% | 6% | 4% | 9% | 0% | 0% | 3% | 0% | 0% | 27% | 4% | 3% | 21% | 0%
2 | COc1ccc(S(=O)(=O)NC2CCN(c3cc(C)nc(Nc4cccc(C#N)c4)n3)CC2)cc1.O=C(O)C(F)(F)F [GSK1653539] | 0% | 0% | 26% | 19% | 0% | 3% | 0% | 0% | 24% | 0% | 0% | 0% | 0% | 0% | 0% | 0% | 12% | 0% | 0% | 0%
3 | COc1cc(Nc2nccc(N3CCC(NC(=O)c4cccc(NC(C)=O)c4)C3)n2)cc(OC)c1OC (centres unmarked) [GSK1379754] | 20% | 1% | 0% | 18% | 0% | 0% | 10% | 0% | 14% | 0% | 2% | 23% | 10% | 0% | 0% | 0% | 0% | 0% | 15% | 0%
4 | Cc1ccc(C(=O)NCC(N)=O)cc1-n1c(C)cc(OCc2ccc(F)cc2F)c(Br)c1=O | 27% | 18% | 0% | 11% | 0% | 0% | 0% | 0% | 22% | 0% | 12% | 4% | 0% | 17% | 0% | 24% | 11% | 10% | 16% | 0%
5 | N#Cc1ccc(-c2cc(-c3c[nH]nc3-c3ccccn3)ccn2)cc1 [GW693028] | 0% | 0% | 0% | 21% | 0% | 6% | 0% | 0% | 24% | 0% | 0% | 46% | 0% | 4% | 0% | 0% | 0% | 0% | 0% | 26%
6 | Cl.Oc1cccc(Nc2ccnc3cc(-c4ccncc4)ccc23)c1 [GW494601] | 69% | 86% | 36% | 61% | 0% | 1% | 76% | 70% | 0% | 88% | 0% | 47% | 20% | 0% | 0% | 6% | 0% | 0% | 10% | 51%
7 | CSc1ccc(-c2cc3ncnc(SCC(=O)O)c3s2)cc1 | 17% | 0% | 0% | 29% | 0% | 0% | 0% | 0% | 10% | 0% | 0% | 0% | 0% | 1% | 0% | 0% | 18% | 6% | 0% | 15%
